CYP2C9 activ: activators of human CYP2C9 | activation factor at 5 µM | 96,000 tested, 1.4% active | recombinant CYP2C9, luciferin-H conversion, luminescence; hits give high values; factor 1 = untreated enzyme, 0 = blocked | P11712;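 active means activation factor of 2 or more for CYP2C9 at a 5 µM dose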;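 further: 0 = sulfaphenazole-blocked wells and 1 = vehicle-only wells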
Target sequence (P11712 whole entry, looked up): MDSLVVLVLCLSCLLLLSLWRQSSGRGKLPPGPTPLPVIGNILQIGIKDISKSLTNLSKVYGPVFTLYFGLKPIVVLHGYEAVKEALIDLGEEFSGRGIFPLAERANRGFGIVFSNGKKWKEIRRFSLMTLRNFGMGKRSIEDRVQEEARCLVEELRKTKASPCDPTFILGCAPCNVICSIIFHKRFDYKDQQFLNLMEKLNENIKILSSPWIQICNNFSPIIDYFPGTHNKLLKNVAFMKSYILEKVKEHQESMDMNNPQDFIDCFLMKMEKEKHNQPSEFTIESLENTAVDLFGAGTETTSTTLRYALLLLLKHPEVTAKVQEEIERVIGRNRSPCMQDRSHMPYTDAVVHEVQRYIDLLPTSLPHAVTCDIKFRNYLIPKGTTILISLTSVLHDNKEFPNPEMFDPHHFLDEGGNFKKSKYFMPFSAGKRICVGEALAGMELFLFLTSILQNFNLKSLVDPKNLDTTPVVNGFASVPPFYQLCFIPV
CYP2C19 inh: blocks human cytochrome P450 2C19. P33261. CYP2C19 Supersomes, luciferin-H EGE luminescence, 30 min. inhibition, % at 5 µM. 96,000 tested, 21% active. AID 778;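 active means CYP2C19 inhibition above a set limit at 5 µM in the primary screen, cut at about 50% in these data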;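 further: plate controls were negative control wells for no effect and 2.5 mM tranylcypromine positive control for full effect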
CYP2C19 act: cytochrome P450 2C19 (human) activation; P33261; recombinant CYP2C19, luciferin-H EGE luminescence; hits give high values; 0 = fully inhibited enzyme, 1 = untreated enzyme; activation factor at 5 µM; 96,000 tested, under 10 active; AID 1025;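 active means activation factor of at least 2 at 5 µM in the primary screen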;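 further: 0 = wells with 2.5 mM tranylcypromine and 1 = vehicle-only wells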
PTK2B oligo ant: blocks oligomerization of human Pyk2 in cells; z-score (the deposit names both 25 µM and 10 µM); Q14289; 99,000 tested, 0.83% active; Q293 cells, Pyk2 FERM NanoBiT luminescence; hits give low values;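 active means Z-score of -3 or lower, scaled per plate to the spread of control and sample wells; inactive means z-score above -3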;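 further: negative z-score means lost luminescence so less FERM oligomerization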
CYP2C9 inhib: inhibitors of human CYP2C9 | P11712 | CYP2C9 Supersomes, luciferin-H conversion, luminescence | inhibition, % at 5 µM | 96,000 tested, 20% active;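 active means blocking of liver enzyme CYP2C9 beyond about 50% at 5 µM, limit read from the data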
* = called active by the depositor; · = no result given. The list is not random: actives were taken first. Their share in the collection is about 28%.

SMILES	CYP2C9 activ	CYP2C19 inh	CYP2C19 act	PTK2B oligo ant	CYP2C9 inhib
O=C(COc1ccc2c(c1)CCC2)N1CCc2ccccc21	1.4	3	1	-0.22	-42
CC(Sc1nc2ccccc2s1)C(=O)Nc1nnc(C(C)C)s1 (stereo not drawn)	0.3	23	0.8	·	66*
COc1ccc(-c2nc(N)nc(C)c2Oc2ccccc2Br)c(O)c1	0.1	85*	0.1	-0.73	94*
O=C(c1ccco1)n1nc(-c2ccccc2)nc1NCc1ccco1	1.1	-4	1	-0.43	-9
COC(=O)c1ccc(/C=C/C(=O)c2ccc(OC)cc2)cc1	0.1	53*	0.5	-1.1	91*
CCCN1CCC(NC(=O)Nc2ccc(OC)c(OC)c2)CC1	1	4	1	0.99	1
Cc1cccc(C)c1OCC(O)CNC(C)(C)C (stereo not drawn)	1.1	-5	1	0.82	-15
CC(C)C(NC(=O)CN(c1cccc(F)c1)S(C)(=O)=O)C(C)C	·	·	·	-0.82	·
CCOc1ccc(-c2c(C(=O)N/N=C/c3ccc(OC)cc3)nnn2-c2nonc2N)cc1	·	·	·	1.3	·
CCNc1ccc(C(=O)OCC)cc1NC(=O)c1cc(S(=O)(=O)N2CCOCC2)ccc1C	0.5	88*	0.1	-0.81	54*
COc1ccc(-c2noc(CN(C(=O)c3c(-c4ccccc4Cl)noc3C)C(C)C)n2)cc1	0.4	62*	0.4	-3	57*
COc1cc([C@H]2[C@@H]3CCCC[C@]3(O)CCN2CC(=O)Nc2ccc(C)cc2C)ccc1O	0.7	17	0.8	-0.27	32
O=C1CC(N2CCC(c3nc4ccccc4o3)CC2)C(=O)N1Cc1cccs1 (stereo not drawn)	0.8	20	0.8	0.08	20
CCN(CC)S(=O)(=O)c1cc(NC(=O)Cn2cnc3ccccc3c2=O)ccc1C	0.5	42	0.6	-0.9	53*
CN(C)S(=O)(=O)Nc1ccccc1C(N)=O	1.5	-1	1	1.1	-52
Cc1cc(-c2cc(-c3ccc(Cl)cc3)nc(N)c2C#N)co1	0.3	83*	0.2	0.08	69*
Cc1ccc(S(=O)(=O)N2CCCC2)cc1C(=O)O	1	-22	1.2	-0.2	3
Cc1ccc(C2C(C(=O)c3sc(C)nc3C)=C(O)C(=O)N2CCCN(C)C)o1 (stereo not drawn)	1.1	-15	1.1	·	-7
N#Cc1nc(COc2ccccc2)oc1N1CCCC1	0.7	88*	0.1	-0.59	31
O=C1c2ccccc2CCC12N=NCC2c1ccc(Cl)cc1 (stereo not drawn)	0.8	84*	0.2	1.1	15
COc1ccc2c(=O)cc(-c3ccccc3)n(C)c2c1	·	·	·	0.41	·
CCCCCCCCOC(=O)C(NC(=O)CCC(=O)Nc1ccc(S(N)(=O)=O)cc1)C(O)c1ccccc1 (stereo not drawn)	0.4	54*	0.5	1.4	62*
O=S(=O)(c1cccc2nsnc12)N1CCc2ccccc21	·	·	·	-0.34	·
CCOC(=O)c1c(NC(=O)CSc2nnc3c(n2)[nH]c2ccccc23)sc2c1CCN(C)C2	·	·	·	0.28	·
Cc1ccc2cc(C#N)c(SCC(=O)NCc3ccco3)nc2c1	0.2	11	0.9	0.89	75*
SMILES	CYP2C9 activ	CYP2C19 inh	CYP2C19 act	PTK2B oligo ant	CYP2C9 inhib
CC1(C)N=C(/C=N/O)CN1O	1.1	-14	1.1	0.35	-14
CC(=O)c1cc(C#N)c(SCc2ccncc2)nc1C	0.1	97*	0	-0.35	93*
CCOC(=O)c1cc(C#N)c(Oc2ccc(F)cc2)nc1-c1ccccc1	0.5	17	0.8	-1.6	50
CCCCC(=O)Nc1ccc(C(=O)N2CCN(C)CC2)cc1	1.1	3	1	1.4	-9
CCn1cc([N+](=O)[O-])c(C(=O)N2N=C3/C(=C/c4cccs4)CCCC3C2c2cccs2)n1 (stereo not drawn)	·	·	·	-1.5	·
CC(C)(C)N1C(=O)c2ccc(C(=O)NCc3ccco3)cc2C1=O	0.5	23	0.8	-0.38	47
COCCn1c(COc2ccc(C)cc2)nc2ccccc21	0.7	65*	0.3	-1	30
CC(C)OCCCNC(=O)c1sc(=S)n(C)c1N	0.3	57*	0.4	0.44	67*
Cn1c(SCC(=O)Nc2ccccc2-c2ccccc2)nnc1-c1ccco1	0.5	60*	0.4	-0.76	45
CCOc1cc(S(=O)(=O)Nc2ccccn2)ccc1F	1.3	21	0.8	0.75	-26
Cc1ccc(N(C(=O)Nc2ccccc2)C2=NCC(C)S2)cc1 (stereo not drawn)	0.1	71*	0.3	2	86*
